Source: PubChem BioAssay (National Center for Advancing Translational Sciences (NCATS))
HT1080NT lethal = qHTS for induction of synthetic lethality in tumor cells producing 2HG: qHTS for the HT-1080-NT fibrosarcoma cell line; HT-1080-NT fibrosarcoma viability, CellTiter-Glo ATP luminescence, 48 h; Potency, µM (highest dose often 46.1 µM), for the others: at the highest dose activity, negative = less viability, actives largely listed as cytotoxic; 360,000 compounds, 1.6% hits;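 note: NT is the 2HG producing partner of a matched IDH1 knockdown line; potency is the fitted concentration of half-maximal effect; 0% = DMSO-treated cells and -100% = media-only wells without cells; nearly all actives have a fitted effect of over 55% in size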
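HT-1080-NT fibrosarcoma cells (2HG-overproducing), 750 cells/well in RPMI with 5% FBS, dosed after 2 h and incubated 48 h at 37C. CellTiter-Glo luminescence normalized to DMSO and no-cell wells; concentration-response curves fitted and classed.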
HT1080 IDH1KD tx = qHTS for induction of synthetic lethality in tumor cells producing 2HG: qHTS for the HT-1080-IDH1KD cell line; Potency, µM (doses to about 46.1 µM), for the others: at the highest dose activity, negative = toxicity, most hits filed as cytotoxic; HT-1080 IDH1 knockdown viability, ATP luminescence, 48 h; AID 686971, 2013; 360,000 compounds, 2% hits;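 note: potency is the fitted concentration of half-maximal effect; 0% = DMSO wells and -100% = cell-free medium wells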
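Viability of IDH1-knockdown HT-1080 fibrosarcoma cells was assessed by CellTiter-Glo after 48 h at 37 °C with titrated compound; concentration-effect curves were classified by fit quality and response size.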
12-LOX inh = Primary qHTS assay for inhibitors of human arachidonate 12S-lipoxygenase (ALOX12): Round 2; purified 12hLO, xylenol orange hydroperoxide absorbance; AID 1671190, 2021; Polyunsaturated fatty acid lipoxygenase ALOX12 (Homo sapiens), P18054; Potency, µM (titrated, usually from 108 µM), inactives show at the highest dose activity change, negative = inhibition, most hits filed as inhibitors; 580,000 compounds, 1.1% hits; note: potency is the fitted concentration of half-maximal effect
Target sequence (P18054 whole entry, looked up): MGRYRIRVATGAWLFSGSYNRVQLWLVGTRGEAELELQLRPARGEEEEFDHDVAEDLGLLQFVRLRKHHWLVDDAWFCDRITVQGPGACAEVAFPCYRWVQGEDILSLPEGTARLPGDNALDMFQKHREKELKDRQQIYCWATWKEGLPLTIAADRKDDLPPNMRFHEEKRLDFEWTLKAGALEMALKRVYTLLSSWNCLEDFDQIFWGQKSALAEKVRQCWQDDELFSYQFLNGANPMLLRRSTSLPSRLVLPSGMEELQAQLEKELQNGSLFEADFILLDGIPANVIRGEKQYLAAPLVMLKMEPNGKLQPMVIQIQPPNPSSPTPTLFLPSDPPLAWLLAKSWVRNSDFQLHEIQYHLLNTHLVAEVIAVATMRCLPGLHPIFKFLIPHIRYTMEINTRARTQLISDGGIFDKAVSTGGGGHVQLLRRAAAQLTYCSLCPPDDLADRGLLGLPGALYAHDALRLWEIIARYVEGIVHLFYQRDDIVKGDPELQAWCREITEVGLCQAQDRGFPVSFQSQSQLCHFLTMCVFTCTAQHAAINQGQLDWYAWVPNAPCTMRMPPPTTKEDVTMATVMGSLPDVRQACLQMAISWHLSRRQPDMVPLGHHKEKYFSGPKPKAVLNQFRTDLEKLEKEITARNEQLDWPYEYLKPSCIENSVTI
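Hydroperoxide product was detected by ferrous iron/xylenol orange as the 573 to 405 nm absorbance ratio. Arachidonic acid at 40 uM (final) was turned over for 30 min at room temperature by 150 nM human 12hLO, pH 7.0 Hepes buffer, after 15 min compound preincubation.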
IL1B secr inh = qHTS for Inhibitors of Inflammasome Signaling: IL-1-beta AlphaLISA Primary Screen; 360,000 compounds, 4.7% hits; activity change, % at 57.5 µM; THP-1 LPS/ATP IL-1B secretion, AlphaLISA, 16 h; hits give low values; in the data active = activity change below about -50%; inconclusive = mostly about -30% to -49%
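Secreted IL-1B measured by AlphaLISA bead assay after 16 h compound exposure of THP-1 cells; compounds (final up to 57.5 uM) added 1 h before LPS (250 ng/mL) and ATP (1.25 mM) stimulation; lower signal means less secretion.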
DT40 TDP1 CPT = qHTS for Inhibitors of human tyrosyl-DNA phosphodiesterase 1 (TDP1): qHTS in cells in presence of CPT; chicken DT40 Tdp1-/-;hTDP1 cells + 20 nM CPT, ATP luminescence, 48 h; Potency, µM (highest dose often 46.2 µM), without a hit: at the highest dose activity change, negative = growth inhibition, hits mostly inhibitors; 420,000 compounds, 12% hits; note: potency is the fitted concentration of half-maximal effect; nearly all actives have a fitted effect of over 55% in size
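Chicken DT40 Tdp1-/- cells stably complemented with human TDP1 were seeded at 400 cells/well in medium containing 20 nM camptothecin, exposed to pin-transferred compounds, and grown at 37 °C for at least 48 hr. Viability was read as ATP luminescence.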
DT40 TDP1 no CPT = qHTS for Inhibitors of human tyrosyl-DNA phosphodiesterase 1 (TDP1): qHTS in cells in absence of CPT. DT40 Tdp1-/- hTDP1 cells, no CPT, ATP luminescence, 48 h. Potency, µM (titrated, usually from 46.2 µM), without a hit: top-dose activity change, negative = growth inhibition, usual class: inhibitors. 420,000 compounds, 15% hits; note: potency is the fitted concentration of half-maximal effect; nearly all actives have a fitted effect of over 55% in size
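DT40 Tdp1-/-;hTDP1 cells, no CPT (DMSO vehicle only), 400 cells/well; compounds pin-transferred; ≥48 hr, 37 °C; CellTiter-Glo 30 min RT dark, luminescence read.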
Starred values were filed as active, the others as inactive; [ ] = another dose, or the depositor's remark. The full list was thinned out, with hits kept by preference. Unless noted, calls come from the whole dose curve; as a rule, active = well fitted curve in the direction sought with a large enough effect; inconclusive = small, poorly fitted or top-dose-only effect, or another doubt; inactive = no such curve, though single readings can be large; an effect the other way counts as inactive or inconclusive. Unless noted, % is set by controls: 0 for no effect and ±100 for the full control effect.

Results for CCCCn1c(=O)c(C(=O)Nc2ccccc2F)c(O)c2ccccc21 ?
HT1080NT lethal: 5%; HT1080 IDH1KD tx: 0%; 12-LOX inh: 0%; IL1B secr inh: 38; DT40 TDP1 CPT: 11%; DT40 TDP1 no CPT: inconclusive

Results for FC(F)(F)CN1C2CCC1CN(c1nccc(Cl)n1)C2 ?
12-LOX inh: -3%[6.33 µM]

Results for CC(=O)c1ccc(N2CCN(S(=O)(=O)c3cc(-c4onc(C)c4C)ccc3C)CC2)cc1 ?
12-LOX inh: -15%; DT40 TDP1 CPT: 8.2µM*; DT40 TDP1 no CPT: 9.2µM*

Results for CCC(=O)O[C@H]1CC[C@H]2[C@@H]3CCC4=CC(=O)CC[C@]4(C)[C@H]3CC[C@]12C ?
12-LOX inh: -10%; IL1B secr inh: -72*; DT40 TDP1 CPT: inconclusive; DT40 TDP1 no CPT: inconclusive

Results for CN1CCN(C(=O)COc2ccc3ccccc3c2)CC1 ?
HT1080NT lethal: 2%; HT1080 IDH1KD tx: 0%; 12-LOX inh: 13%; IL1B secr inh: 16; DT40 TDP1 CPT: -3%; DT40 TDP1 no CPT: 7%

Results for COc1ccc(S(=O)(=O)N(C)C[C@H]2OCCCC[C@H](C)Oc3ccc(N(C)C)cc3C(=O)N([C@H](C)CO)C[C@@H]2C)cc1 ?
HT1080NT lethal: -12%; HT1080 IDH1KD tx: -5%; 12-LOX inh: -24%; IL1B secr inh: 27; DT40 TDP1 CPT: inconclusive; DT40 TDP1 no CPT: inconclusive

Results for C=CCOc1cccc(CNCCc2ccccc2)c1 ?
12-LOX inh: -14%

Results for COc1cc2[nH]c(=O)n(CCCCCC(=O)N3CCN(c4cccc(C(F)(F)F)c4)CC3)c(=O)c2cc1OC ?
12-LOX inh: inconclusive; DT40 TDP1 CPT: inconclusive; DT40 TDP1 no CPT: 6.5µM*

How did O=C(CCN1CCN(c2ccccc2)CC1)c1ccc(Br)cc1 do in these assays?
HT1080NT lethal: 5%; HT1080 IDH1KD tx: 1%; 12-LOX inh: 0%; IL1B secr inh: -17; DT40 TDP1 CPT: 9.2µM*; DT40 TDP1 no CPT: 5.8µM*

How did CCN(CC)C(=O)Oc1cc2c(-c3cc4cccc(OC)c4o3)cc(=O)oc2cc1C do in these assays?
HT1080NT lethal: 5%; HT1080 IDH1KD tx: 9%; 12-LOX inh: -7%; IL1B secr inh: -11; DT40 TDP1 CPT: 16µM*; DT40 TDP1 no CPT: 23µM*

What do the screens show for `COc1cccc2c1NC1(C)c3ccccc3-n3nncc3CN1C2=O` (stereo not drawn)?
12-LOX inh: -17%

What do the screens show for `C#CCN(C[C@@H]1[C@@H](OC(=O)Nc2c(C)noc2C)[C@@H](OC(=O)Nc2c(C)noc2C)Cn2c(=O)n(CCCCCC)c(=O)n21)S(=O)(=O)c1ccc(C)cc1`?
HT1080NT lethal: -13%; HT1080 IDH1KD tx: -10%; 12-LOX inh: inconclusive; IL1B secr inh: -59*; DT40 TDP1 CPT: 18µM*; DT40 TDP1 no CPT: 21µM*

Results for COc1ccc(-c2cc([C@H]3CN4CC[C@H]3C[C@@H]4CN)n(C)n2)cc1OC ?
12-LOX inh: 101%[176 µM]

What do the screens show for `COc1cncc(NC(=O)C2=NO[C@@H]3CN(CC4CC4)C[C@H]23)c1`?
12-LOX inh: -11%[176 µM]

Results for COc1ccccc1-c1nn2c(=O)cc(CN3CCN(C(=O)COc4ccccc4Cl)CC3)nc2s1 ?
12-LOX inh: -15%; DT40 TDP1 CPT: inconclusive; DT40 TDP1 no CPT: 21µM*

Results for O=C(NC[C@H]1C[C@@H]2CCN1C[C@@H]2CN1CCCCC1)Nc1ccccc1 ?
12-LOX inh: 36%[176 µM]

What do the screens show for `COc1ccc(C(=O)N2CCC3(CC2)c2nccn2-c2ccccc2CN3C)c(OC)n1`?
12-LOX inh: -7%

How did COC[C@H]([C@@H](O)[C@@H](O)C(=O)NCC[C@@H](C)c1nc(/C=C/C[C@H]2OC3(C[C@H](O)[C@H]2C)OC([C@@H](C[C@@H](O)[C@@H](C)[C@@H](O)[C@@H](C)/C=C(C)/C(C)=C/C=C/C(C)=C\C#N)OC)[C@@H](OP(=O)(O)O)C3(C)C)co1)N(C)C (stereo partly drawn) do in these assays?
12-LOX inh: 5%[6.33 µM]; DT40 TDP1 CPT: 0.0022µM*; DT40 TDP1 no CPT: 0.0016µM*

What do the screens show for `C=CC[C@@H](CC(=O)N(CCO)Cc1ccccc1)C(=O)NC[C@H](OC(=O)[C@@H](CC=C)CC(=O)OC(C)(C)C)c1ccccc1`?
HT1080NT lethal: -17%; HT1080 IDH1KD tx: -25%; 12-LOX inh: -16%; IL1B secr inh: inconclusive; DT40 TDP1 CPT: 21µM*; DT40 TDP1 no CPT: -79%

What do the screens show for `CCCCn1c(C)c(C(=O)OCC)c2c(CN3CCOCC3)c(O)ccc21`?
HT1080NT lethal: -11%; HT1080 IDH1KD tx: -26%; 12-LOX inh: inconclusive; IL1B secr inh: -60*; DT40 TDP1 CPT: -21%; DT40 TDP1 no CPT: -17%

What do the screens show for `Cc1cc(/C=C2\C(=O)NC(=O)N(c3ccccc3F)C2=O)c(C)n1-c1cc(C(=O)O)cc(C(=O)O)c1`?
HT1080NT lethal: 3%; HT1080 IDH1KD tx: 0%; 12-LOX inh: inconclusive; IL1B secr inh: -18; DT40 TDP1 CPT: 3%; DT40 TDP1 no CPT: -1%

What do the screens show for `NCCc1ccc(OCc2ccccc2)c(OCc2ccccc2)c1`?
HT1080NT lethal: -25%; HT1080 IDH1KD tx: inconclusive; 12-LOX inh: inconclusive; IL1B secr inh: -82*; DT40 TDP1 CPT: 16µM*; DT40 TDP1 no CPT: 12µM*

Results for COc1ccc(OCC(=O)N2CCN(Cc3c[nH]c4ccccc34)CC2)cc1 ?
HT1080NT lethal: 0%; HT1080 IDH1KD tx: 0%; 12-LOX inh: inconclusive; IL1B secr inh: -9; DT40 TDP1 CPT: 1.6µM*; DT40 TDP1 no CPT: 3.7µM*

How did Cc1cccc(OCC(=O)N2CCN(Cc3ccc4c(c3)OCO4)CC2)c1 do in these assays?
HT1080NT lethal: 1%; HT1080 IDH1KD tx: 0%; 12-LOX inh: inconclusive; IL1B secr inh: -8; DT40 TDP1 CPT: -3%; DT40 TDP1 no CPT: inconclusive

Results for CC[C@]1(C(=O)OC)[C@H]2C(=O)N(Cc3ccccc3)C(=O)[C@H]2[C@H]2CN=C(SCc3ccc(C)cc3)N21 ?
HT1080NT lethal: 0%; HT1080 IDH1KD tx: 2%; 12-LOX inh: -23%; IL1B secr inh: 19; DT40 TDP1 CPT: inconclusive; DT40 TDP1 no CPT: 18µM*
